In the library only some 3.2% were active in any assay of this set; here they are far more common.
Pemphigus Ab inh – human desmoglein-3 autoantibody binding inhibition; DSG3-coupled beads, scFv-anti-DSG3-GFP binding, flow cytometry; stronger effect = lower value; 0.48% of 310,000 active; binding (percent of control), % at 10 µM; P32926;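 active means binding more than 3 SD below its plate's average and above zero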;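 further: hits lower antibody fragment binding to DSG3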
NadD block – NadD (S. aureus) enzyme inhibition; purified NadD enzyme, colorimetric absorbance read-out; inhibition, % at 20 µM; 0.78% of 360,000 active; in the data active means inhibition above about 26%
MsrA inh – bovine MsrA inhibition. 0.75% of 360,000 active. inhibition, % at 15.5 µM. purified bovine MsrA, absorbance read-out; in the data active means inhibition above about 4.5%;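 further: 0% = vehicle wells with enzyme and 100% = reference inhibitor wells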
rCAG RNA binder – molecules binding r(CAG) RNA repeats; r(CAG) RNA repeat, TO-PRO-1 dye displacement fluorescence; inhibition, % at 3 µM; 1.3% of 370,000 active; AID 651821;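 active means inhibition above the plate cutoff, the mean of all test compounds on that plate plus 3 SD, cut at about 35% in these data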;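 further: 0% = DMSO alone and 100% = 100 µM mitoxantrone as full dye displacement; higher means more dye released from RNA so lower well fluorescence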
DAGLB inhibitor – blocks human DAGLB lipase activity; HEK293T DAGLB membrane lysate, EnzChek fluorogenic substrate; AID 504411; Q8NCG7; 0.059% of 340,000 active; inhibition, % at 5.17 µM; in the data active means inhibition above about 34%;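 further: 0% = enzyme with vehicle and 100% = wells lacking enzyme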
bovine MsrA act – activates bovine MsrA enzyme; purified bovine MsrA, absorbance read-out; activation, % at 10.6 µM; 0.3% of 360,000 active; AID 602163; in the data active means activation above about 7.5%;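 further: 0% = vehicle and 100% = reference activator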
MsrA activ conf – confirmation of bovine methionine sulfoxide reductase A activators | purified bovine MsrA, absorbance read-out | 12% of 1,000 active | activation, % at 10.6 µM | shares compounds with bovine MsrA act; in the data active means activation above about 4%;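 further: enzyme coupled to thioredoxin and thioredoxin reductase with NADPH; 0% = vehicle wells and 100% = reference activator wells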
The depositor's hits bear a star.

Results for CNC(=O)/C(C#N)=C/c1cn(CC(=O)OC)c2ccccc12 ?
Pemphigus Ab inh: 113; NadD block: -9; MsrA inh: 2; rCAG RNA binder: -1; DAGLB inhibitor: -4; bovine MsrA act: -6

Results for O=C(OCC(=O)c1c[nH]c2ccccc12)c1ccc([N+](=O)[O-])s1 ?
Pemphigus Ab inh: 82; NadD block: -6; MsrA inh: 4; rCAG RNA binder: 12; DAGLB inhibitor: -1; bovine MsrA act: 16*; MsrA activ conf: 6.6*

How did CCOc1ccc(C(=O)NC2CCN(C(=O)NCc3ccccc3)CC2)cc1 do in these assays?
Pemphigus Ab inh: 94; NadD block: 0; MsrA inh: 0; rCAG RNA binder: -6; DAGLB inhibitor: 2; bovine MsrA act: 9.6*; MsrA activ conf: -1

Results for Cc1cc(-c2n[nH]c(=S)n2/N=C/c2ccc(Br)s2)n[nH]1 ?
Pemphigus Ab inh: 99; NadD block: 10; MsrA inh: 1; rCAG RNA binder: 14; DAGLB inhibitor: 4; bovine MsrA act: 2

Results for CCOc1ccc(NC(=NCc2ccc3c(c2)OCO3)SC2CC(=O)N(c3ccc(OCC)cc3)C2=O)cc1 (stereo not drawn) ?
NadD block: 5; MsrA inh: 1; rCAG RNA binder: 4; DAGLB inhibitor: -2; bovine MsrA act: -11

How did CCC(=O)Nc1cc(OC)c(NC(=S)Nc2ccccc2CC)cc1OC do in these assays?
Pemphigus Ab inh: 99; NadD block: -4; MsrA inh: 1; rCAG RNA binder: 2; DAGLB inhibitor: -1; bovine MsrA act: -2

What do the screens show for `CN(C)Cc1csc(NC(=O)Nc2ccccc2Oc2ccccc2)n1`?
NadD block: -4; MsrA inh: -1; rCAG RNA binder: 7; bovine MsrA act: 2

What do the screens show for `CCN(CC)C(=O)CSc1ncnc2sc(-c3ccccc3)cc12`?
Pemphigus Ab inh: 101; NadD block: 2; MsrA inh: 2; rCAG RNA binder: -3; DAGLB inhibitor: -6; bovine MsrA act: 7.7*; MsrA activ conf: 1

What do the screens show for `COc1ccc(Cl)cc1NC(=O)CN(C)CC(=O)Nc1ccc(Br)cc1`?
Pemphigus Ab inh: 92; NadD block: -3; MsrA inh: 0; rCAG RNA binder: -2; DAGLB inhibitor: -2; bovine MsrA act: 8.9*; MsrA activ conf: 1

Results for CC(C)C[C@H]1CN(CCCC[C@@H]2CNC(=O)C(=O)N2CCc2ccccc2)C(=O)C(=O)N1Cc1ccccc1 ?
NadD block: 15; MsrA inh: 1; rCAG RNA binder: -4; bovine MsrA act: 19*; MsrA activ conf: -4

Results for CC(=O)N1N=C(c2ccc(C)cc2)CC1c1ccc2c(c1)OCO2 (stereo not drawn) ?
NadD block: -6; MsrA inh: -1; rCAG RNA binder: -5; DAGLB inhibitor: 0; bovine MsrA act: 8.0*; MsrA activ conf: -1

Results for COc1ccc(NC(=O)c2ccc([N+](=O)[O-])cc2[N+](=O)[O-])c(OC)c1 ?
Pemphigus Ab inh: 102; NadD block: -5; MsrA inh: 2; rCAG RNA binder: 1; DAGLB inhibitor: 1; bovine MsrA act: 11*; MsrA activ conf: 1

Results for CC(C)n1nnnc1C1(C)CCCCC(=O)N1Cc1cccc(C(F)(F)F)c1 (stereo not drawn) ?
rCAG RNA binder: 1

What do the screens show for `C[C@H]1COc2cccc(N3CCCC3)c2S(=O)(=O)N1C`?
rCAG RNA binder: 2

What do the screens show for `O=C1c2ccccc2-c2nnc(-c3ccccc3)cc21`?
Pemphigus Ab inh: 96; NadD block: -2; MsrA inh: 0; rCAG RNA binder: 4; DAGLB inhibitor: -8; bovine MsrA act: 9.4*; MsrA activ conf: 4.0*

How did CCCCCN1CCCCC(NC(=O)c2ccc(F)c(F)c2)C1=O (stereo not drawn) do in these assays?
rCAG RNA binder: -2

Results for COc1cccc(Cn2c(C(C)n3c(C)nc4ccccc43)nc3ccccc32)c1 (stereo not drawn) ?
MsrA inh: -1; rCAG RNA binder: 0

Results for CC(=O)NC(Cc1ccccc1)P(=O)(O)O (stereo not drawn) ?
rCAG RNA binder: 0

Source: PubChem
